Each structure is given as a SMILES string. Where a name gives a salt, the structure may show the parent alone.

In the first assay the test system is Saccharomyces cerevisiae. In words: fraction of cells in G1 phase (DNA content, flow cytometry); higher = more cells with unreplicated DNA (G1 delay). The note with it: temperature: 30 C; YPD; BY4741 PDR5+ SNQ2+; drug added to: actively dividing cells; 4.33 h. The method, then:
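S. cerevisiae cultures in YPD at 30°C were treated with each drug of the Enzo FDA-approved library at 20 µg/ml (final µM given per drug). Cells were fixed after 6–7 h (S1) or 6 h (S2), or after 4.33 h for BY4741 (S3), then stained with SYTOX Green. %G1 is the Dean-Jett-Fox G1 peak area divided by the G1+G2/M peak areas, written as a fraction and averaged over at least two independent experiments. DMSO reference: mean ~0.49; >0.60 is called High G1 and <0.3876 Low G1. Scale: lower means mitotic delay.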
For orientation: A flow cytometer gives signals particle by particle.
`CO[C@@]12[C@H](COC(N)=O)C3=C(C(=O)C(C)=C(N)C3=O)N1C[C@@H]1N[C@@H]12` [Mitomycin c] (59.8203 µM): the “fraction of cells in G1 phase” value was 0.399.

Regarding `CC(C)(C)C(=O)C(Oc1ccc(Cl)cc1)n1ccnc1` (stereo not given) [Climbazole] (68.3135 µM), the “fraction of cells in G1 phase” value came out at 0.496.

As to `CCOC(=O)C1=C(COCCN)NC(C)=C(C(=O)OC)C1c1ccccc1Cl` (stereo not given) [Amlodipine] (48.9134 µM), the “fraction of cells in G1 phase” value amounted to 0.481.

Take `C[C@]12CCC(=O)C=C1C=C[C@@H]1[C@@H]2CC[C@@]2(C)[C@H]1CC[C@@]21CCC(=O)O1` [Canrenone] (58.7429 µM): the “fraction of cells in G1 phase” value was 0.453.

`CC1CCc2c(N3CCC(O)CC3)c(F)cc3c(=O)c(C(=O)O)cn1c23` (stereo not given) [Nadifloxacin] (55.4956 µM): the “fraction of cells in G1 phase” value was 0.43.

On to `CN(C)CCCN1c2ccccc2Sc2ccc(Cl)cc21` [Chlorpromazine HCl] (62.7212 µM), for which the “fraction of cells in G1 phase” value was 0.373.

The assay is the same for the next values; noted with them: temperature: 30 C; YPD; JTY2953 pdr5 snq2 (sensitized); drug added to: actively dividing cells; 6 h.
On to `O=C1NCN(c2ccccc2)C12CCN(CCCC(c1ccc(F)cc1)c1ccc(F)cc1)CC2` [Fluspirilene] (42.0533 µM), for which the “fraction of cells in G1 phase” value is 0.338.

On to `c1ccc(-c2ccc(C(c3ccccc3)n3ccnc3)cc2)cc1` (stereo not given) [Bifonazole] (64.4325 µM), for which the “fraction of cells in G1 phase” value is 0.474.

With `CC(C)(C)C(=O)C(Oc1ccc(Cl)cc1)n1ccnc1` (stereo not given) [Climbazole] (68.3135 µM), the “fraction of cells in G1 phase” value turned out to be 0.833.

Regarding `CCOC(=O)C1=C(COCCN)NC(C)=C(C(=O)OC)C1c1ccccc1Cl` (stereo not given) [Amlodipine] (48.9134 µM), the “fraction of cells in G1 phase” value was found to be 0.673.

On to `C[C@]12CCC(=O)C=C1C=C[C@@H]1[C@@H]2CC[C@@]2(C)[C@H]1CC[C@@]21CCC(=O)O1` [Canrenone] (58.7429 µM), for which the “fraction of cells in G1 phase” value came out at 0.649.

Staying with this assay, now noted: temperature: 30 C; YPD; JTY2953 pdr5 snq2 (sensitized); drug added to: cultures diluted from stationary phase; 6-7 h.
Consider `O=C1NCN(c2ccccc2)C12CCN(CCCC(c1ccc(F)cc1)c1ccc(F)cc1)CC2` [Fluspirilene] (42.0533 µM), for which the “fraction of cells in G1 phase” value came out at 0.865.

Consider `c1ccc(-c2ccc(C(c3ccccc3)n3ccnc3)cc2)cc1` (stereo not given) [Bifonazole] (64.4325 µM), for which the “fraction of cells in G1 phase” value was 0.758.

Regarding `CO[C@@]12[C@H](COC(N)=O)C3=C(C(=O)C(C)=C(N)C3=O)N1C[C@@H]1N[C@@H]12` [Mitomycin c] (59.8203 µM), the “fraction of cells in G1 phase” value amounted to 0.273.

With `CC1(C)[C@H](C(=O)O)N2C(=O)C[C@H]2S1(=O)=O` [Sulbactam] (85.7469 µM), the “fraction of cells in G1 phase” value was found to be 0.477.

Turning to `CC(C)(C)C(=O)C(Oc1ccc(Cl)cc1)n1ccnc1` (stereo not given) [Climbazole] (68.3135 µM), the “fraction of cells in G1 phase” value worked out at 0.719.

Consider `O=C(NC(Cc1cc(=O)[nH]c2ccccc12)C(=O)O)c1ccc(Cl)cc1` (stereo not given) [Rebamipide] (53.9381 µM), for which the “fraction of cells in G1 phase” value is 0.473.

As to `C[C@H](CCC(=O)NCCS(=O)(=O)O)[C@H]1CC[C@H]2[C@@H]3[C@H](O)C[C@@H]4C[C@H](O)CC[C@]4(C)[C@H]3C[C@H](O)[C@]12C` [Taurocholic acid, sodium salt hydrate] (38.7811 µM), the “fraction of cells in G1 phase” value was determined as 0.491.

With `CCOC(=O)C1=C(COCCN)NC(C)=C(C(=O)OC)C1c1ccccc1Cl` (stereo not given) [Amlodipine] (48.9134 µM), the “fraction of cells in G1 phase” value stood at 0.768.

For the compound `Cc1nc2n(c(=O)c1CCN1CCC(c3noc4cc(F)ccc34)CC1)CCCC2` [Risperidone] (48.7216 µM), the “fraction of cells in G1 phase” value is 0.472.

Take `COc1cc2nc(N(C)CCCNC(=O)C3CCCO3)nc(N)c2cc1OC` (stereo not given) [Alfuzosin] (51.3611 µM): the “fraction of cells in G1 phase” value was 0.523.

On to `CC1(C)S[C@@H]2[C@H](NC(=O)[C@H](N)c3ccc(O)cc3)C(=O)N2[C@H]1C(=O)O` [Amoxicillin] (54.7345 µM), for which the “fraction of cells in G1 phase” value came to 0.457.

`CO[C@H](C(=O)[C@@H](O)[C@@H](C)O)[C@@H]1Cc2cc3cc(O[C@H]4C[C@@H](O[C@H]5C[C@@H](O)[C@H](O)[C@@H](C)O5)[C@H](O)[C@@H](C)O4)c(C)c(O)c3c(O)c2C(=O)[C@H]1O[C@H]1C[C@@H](O[C@H]2C[C@@H](O[C@H]3C[C@](C)(O)[C@H](O)[C@@H](C)O3)[C@@H](O)[C@@H](C)O2)[C@H](O)[C@@H](C)O1` [Plicamycin] (18.4303 µM): the “fraction of cells in G1 phase” value is 0.513.

For `O=C(O)c1cc(/N=N/c2ccc(S(=O)(=O)Nc3ccccn3)cc2)ccc1O` [Sulfasalazine] (50.2008 µM), the “fraction of cells in G1 phase” value was 0.517.

Regarding `Nc1ccc(O)c(C(=O)O)c1` [5-aminosalicylic acid] (130.601 µM), the “fraction of cells in G1 phase” value worked out at 0.48.

In the case of `COc1ccc(Cl)cc1C(=O)NCCc1ccc(S(=O)(=O)NC(=O)NC2CCCCC2)cc1` [Glyburide] (40.4847 µM), the “fraction of cells in G1 phase” value is 0.531.

With `CC(C)(Oc1ccc(CCNC(=O)c2ccc(Cl)cc2)cc1)C(=O)O` [Bezafibrate] (55.2748 µM), the “fraction of cells in G1 phase” value was 0.517.

Consider `C[C@]12CCC(=O)C=C1C=C[C@@H]1[C@@H]2CC[C@@]2(C)[C@H]1CC[C@@]21CCC(=O)O1` [Canrenone] (58.7429 µM), for which the “fraction of cells in G1 phase” value is 0.612.

Take `CC1CCc2c(N3CCC(O)CC3)c(F)cc3c(=O)c(C(=O)O)cn1c23` (stereo not given) [Nadifloxacin] (55.4956 µM): the “fraction of cells in G1 phase” value was 0.281.

As for `Cn1ccnc1S` [Methimazole] (175.178 µM), the “fraction of cells in G1 phase” value stood at 0.473.

`Cc1onc(-c2ccccc2)c1C(=O)N[C@@H]1C(=O)N2[C@@H]1SC(C)(C)[C@@H]2C(=O)O` [Oxacillin sodium monohydrate] (49.9455 µM): the “fraction of cells in G1 phase” value is 0.486.

As to `N[C@@H](Cc1ccc(O)c(O)c1)C(=O)O` [Levodopa] (101.424 µM), the “fraction of cells in G1 phase” value amounted to 0.487.

On to `O=C(O)c1cn(C2CC2)c2cc(N3CCNCC3)c(F)cc2c1=O` [Ciprofloxacin] (60.3592 µM), for which the “fraction of cells in G1 phase” value was 0.461.

As to `CN(C)CCCN1c2ccccc2Sc2ccc(Cl)cc21` [Chlorpromazine HCl] (62.7212 µM), the “fraction of cells in G1 phase” value amounted to 0.278.

Turning to `CC(C(=O)O)c1cccc(C(=O)c2ccccc2)c1` (stereo not given) [Ketoprofen] (78.6509 µM), the “fraction of cells in G1 phase” value came to 0.502.

Take `O=NN(CCCl)C(=O)NC1CCCCC1` [Lomustine] (85.5799 µM): the “fraction of cells in G1 phase” value turned out to be 0.451.

With `O=C(O)c1cccnc1Nc1cccc(C(F)(F)F)c1` [Niflumic acid] (70.8657 µM), the “fraction of cells in G1 phase” value stood at 0.505.

Take `O=C(c1ccc(F)cc1)C1CCN(CCn2c(=O)[nH]c3ccccc3c2=O)CC1` [Ketanserin tartrate] (50.5769 µM): the “fraction of cells in G1 phase” value came out at 0.475.

`O=C1CN2Cc3c(ccc(Cl)c3Cl)N=C2N1` [Anagrelide] (78.0967 µM): the “fraction of cells in G1 phase” value was determined as 0.469.

In the case of `C#C[C@]1(O)CC[C@H]2[C@@H]3[C@H](C)CC4=C(CCC(=O)C4)[C@H]3CC[C@@]21C` [Tibolone] (64.009 µM), the “fraction of cells in G1 phase” value came to 0.56.

These data come from the supplement of paper PMC3342239.
